m-calpain inh: inhibitors of pig calpain II, primary screen, biochemical, fluorogenic peptide substrate, 1536-well. purified calpain II, 30 min. inhibition, % at 16 µM. 0.37% of 220,000 active;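 active = inhibition above about 50%, limit read from the data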
ROMK mod: ROMK potassium channel modulators, primary screen, cell-based, thallium flux, MLSMR library; 2% of 130,000 active; Tet-inducible ROMK, thallium flux fluorescence; actives lie on both sides; B-score at 10 µM;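 active = signal ratio slope over the read window, or its plate-corrected B-score, at least 3 SD from the plate mean, either direction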;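 note: B-score of the F/F0 ratio slope over 7 to 12 s after thallium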
WT yeast gro inh: growth inhibition of WT strain, primary screen, mitochondrial fusion inhibitor project, WT and mutant strains, chemical genetic; inhibition, % at 10 µM; mitochondrial fusion phenotypic screen; AID 1362, 2008; 2.1% of 190,000 active; in the data active = inhibition above about 58%; tested in S. cerevisiae
Lmaj promast: Leishmania major promastigote growth inhibition, primary screen; AID 1063, 2008; Leishmania major promastigotes, resazurin fluorescence viability; inhibition, % at 10 µM; 9% of 200,000 active; in the data active = inhibition above about 50%;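 note: promastigotes grown with compound for 44 hours at 28 °C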
KCC2 mod: KCC2 cotransporter modulators, thallium flux, primary screen, cell-based, HEK293 KCC2, FluoZin-2 fluorescence, MLSMR; Solute carrier family 12 member 5 (Homo sapiens), Q9H2X9; KCC2 cells, thallium flux FluoZin-2 fluorescence; B-score of Tl+ flux slope (higher = more flux/activation; lower = inhibition) at 10 µM; 2.2% of 190,000 active;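 active = thallium flux slope and its plate-corrected score both differing from the plate sample mean at a set confidence after two filtering rounds, in either direction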;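 note: slope of fluorescence scaled to starting intensity during 10 to 20 s after thallium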
Numbers without * were called inactive; x = no result shown. Only some compounds are listed: those with a hit (about 12% of all), similar ones and a draw of the others.

SMILES	m-calpain inh	ROMK mod	WT yeast gro inh	Lmaj promast	KCC2 mod
CC(NC(=O)c1ccc(N(C)C)cc1)c1ccc(F)cc1 (stereo not given)	-18	-0.0036	-7	27	0.077
COc1ccccc1NC(=O)COC(=O)c1ccc([N+](=O)[O-])s1	-4	-0.068	95*	9	-0.67
CCCCCn1c(=NC(=O)c2ccco2)c(C(=O)OCC)cc2c(=O)n3ccccc3nc21	-366	x	-2	49	-0.44
COc1cccc(NC(=S)N(CCc2ccc(OC)c(OC)c2)Cc2ccccn2)c1	-20	-0.6	-8	9	-0.011
O=C(N/N=C/c1ccccc1)c1sccc1OCc1ccc(F)cc1	18	x	6	92*	x
CC1CCCN(Cc2csc(N)n2)C1 (stereo not given)	-31	-0.011	-12	-7	x
O=C(CSc1ccc([N+](=O)[O-])cc1)Nc1cccc(S(=O)(=O)Nc2ccccc2F)c1	-6	2.2	10	13	0.75
COc1ccc(-c2cc(C(=O)N/N=C/c3ccc4c(c3)OCO4)c3ccccc3n2)c(OC)c1	-45	x	9	77*	x
FC(F)(F)c1cccc(N2CCN(C(=S)NC3CCCCC3)CC2)c1	34	0.17	-5	97*	0.23
O=C(Nc1nc2ccc(SC(F)F)cc2s1)c1ccc2c(c1)S(=O)(=O)c1ccccc1C2=O	-49	-0.48	14	86*	1.7
CCOC(=O)CN1C(=O)SC(Nc2ccc(C)cc2)C1=O (stereo not given)	-17	-0.42	-22	-8	0.37
CCN(CC)c1nc(=S)nc(NC(C)(C)C)[nH]1	19	0.38	37	95*	x
O=C(CNC(=O)c1ccccc1)N/N=C/c1ccc([N+](=O)[O-])o1	-8	x	-13	99*	-0.2
C=C(C)C1CC=C(C)/C(=N/NC(=O)CNc2ccc(C)cc2C)C1 (stereo not given)	-11	x	-7	4	-0.078
N#Cc1cc2ccccc2nc1SCC(=O)Nc1ccc(S(=O)(=O)N2CCCC2)cc1	-303	0.24	-47	96*	x
CCn1c(CNC(=O)c2ccco2)nnc1SCC(=O)Nc1cc(C(F)(F)F)ccc1Cl	-20	0.13	70*	-8	0.025
Cc1nc(NCCCn2ccnc2)c2oc3ccccc3c2n1	-2	-1	-28	88*	-0.0064
Cc1nc(NC(=O)c2ccccc2)sc1Cc1ccc2c(c1)OCO2	-88	0.058	41	0	-0.082
COc1cccc(/C=N/NC(=O)C(=O)NCc2cccnc2)c1OC	-28	0.031	5	-6	-0.15
CCOC(=O)c1cnc2ccccc2c1NCCc1ccc(OC)c(OC)c1	12	-2	24	23	-0.02
CCc1cccc(NC(=S)N2CCC(c3ccccc3)C2)c1 (stereo not given)	19	-0.25	76*	6	-1.4
COc1ccc(Cc2[nH]n3c(=O)c(Cl)c(C)nc3c2-c2ccccc2)cc1	-136	-1.5	2	-7	-1.3
C=CCNc1nc(Nc2ccc(-c3nc4ccccc4o3)cc2)nc(N2CCOCC2)n1	-151	-0.44	-16	98*	x
CN(C(=O)c1coc(=O)c2ccccc12)c1ccccc1Cl	-4	-0.45	-4	5	0.63
O=C(Cn1nc(-c2ccccc2Cl)ccc1=O)Nc1ccccc1-c1ccccc1	-8	-1.1	67*	2	x
SMILES	m-calpain inh	ROMK mod	WT yeast gro inh	Lmaj promast	KCC2 mod
Cc1ccc(-c2nc(NCCN3CCOCC3)c3ccccc3n2)cc1	-11	x	4	81*	0.36
O=C1c2cc(F)ccc2OC2(CCNCC2)C12CC(c1ccccc1)=NO2 (stereo not given)	-10	x	x	x	-0.061
O=S(=O)(NCc1csc(-c2cccnc2)n1)c1cccs1	-6	x	-5	-3	-0.33
CC(C)Cn1c(=O)c(C(=O)N/N=C/c2cccc(F)c2)c(O)c2ccccc21	-23	-0.11	19	70*	0.8
Fc1cc(F)cc(NC(=S)N2CCC(c3ccccc3)C2)c1 (stereo not given)	-2	-0.25	21	2	0.095
C1CCC(Nc2nc3nonc3nc2N2CCSCC2)C1	14	-0.46	15	7	0.2
COC(=O)c1ccc2c(c1O)C(=O)c1ccccc1C2=O	-57	-0.084	66*	84*	-0.0013
CC(=O)Nc1ccc(S(=O)(=O)N2CCN(Cc3cccs3)CC2)cc1	-6	-0.86	10	-1	-1.2
